The campaign covered roughly 330,000 compounds. About 10,000 (3%) were called active. This excerpt belongs to a sample that is enriched for actives. Unmarked numbers belong to inactive results.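 The calls were made as follows: active = inhibition of at least 50% at 8 µM in the primary screen; inactive = the rest.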
biological target: Protein Mdm4 (Homo sapiens) + E3 ubiquitin-protein ligase Mdm2 (Homo sapiens) (UniProt O15151+Q00987); experiment: disruptors of Mdm2/MdmX RING complex – cell-based, luminescence, split luciferase, SaOS-2, uHTS, primary screen (AID 485346); settings: SaOS-2 split-luciferase Mdm2/MdmX complementation, at 8 µM, hits give high values
Sequence (O15151 whole entry, looked up): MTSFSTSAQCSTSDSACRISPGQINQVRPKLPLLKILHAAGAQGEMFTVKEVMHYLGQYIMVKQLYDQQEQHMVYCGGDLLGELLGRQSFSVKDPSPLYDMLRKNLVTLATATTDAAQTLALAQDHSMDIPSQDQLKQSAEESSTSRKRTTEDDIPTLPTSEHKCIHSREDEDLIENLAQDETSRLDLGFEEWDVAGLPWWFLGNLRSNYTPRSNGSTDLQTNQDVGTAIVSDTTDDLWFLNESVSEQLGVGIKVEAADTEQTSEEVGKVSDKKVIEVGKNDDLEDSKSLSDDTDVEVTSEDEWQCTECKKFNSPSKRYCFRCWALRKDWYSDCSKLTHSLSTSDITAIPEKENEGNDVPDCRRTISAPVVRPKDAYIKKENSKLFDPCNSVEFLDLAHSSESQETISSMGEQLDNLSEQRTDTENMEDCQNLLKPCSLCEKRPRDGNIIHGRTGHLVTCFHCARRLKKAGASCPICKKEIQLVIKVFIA
Sequence (Q00987 whole entry, looked up): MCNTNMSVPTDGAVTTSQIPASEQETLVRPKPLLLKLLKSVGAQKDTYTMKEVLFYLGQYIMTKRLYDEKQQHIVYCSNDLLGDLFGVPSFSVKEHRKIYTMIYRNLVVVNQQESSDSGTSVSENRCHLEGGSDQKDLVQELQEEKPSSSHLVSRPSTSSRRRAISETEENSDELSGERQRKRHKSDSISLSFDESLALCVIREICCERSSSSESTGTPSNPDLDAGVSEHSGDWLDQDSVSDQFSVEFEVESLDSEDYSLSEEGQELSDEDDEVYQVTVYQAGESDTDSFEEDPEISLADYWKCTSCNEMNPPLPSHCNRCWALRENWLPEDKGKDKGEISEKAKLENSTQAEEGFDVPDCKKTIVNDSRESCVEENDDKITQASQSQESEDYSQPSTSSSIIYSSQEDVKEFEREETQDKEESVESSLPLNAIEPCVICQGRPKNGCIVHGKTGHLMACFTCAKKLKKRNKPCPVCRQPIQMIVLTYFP

Compound | inhibition
O=c1[nH]c(CN2CCOCC2)nc2cc(Cl)ccc12 | -2.08%
CCC(C(=O)NCc1cccnc1)n1nc(C)c2sc3ccccc3c2c1=O (stereo not drawn) | 20.9%
CC(=O)CCS(=O)(=O)c1ccc(C)c(C)c1 | 2.16%
Nc1cc(N2CCCCCC2)c2nonc2c1[N+](=O)[O-] | 25.5%
Cc1cc(C)n(CC(O)COc2ccc(C(C)(C)C)cc2)n1 (stereo not drawn) | 0.107%
C=CCSc1nsc(NC(=O)Nc2cccc(C(C)=O)c2)n1 | 94.3% (active)
Cc1nnnn1/C(=C\c1ccccc1)C(=O)OCC(=O)N1CC2(C)CC1CC(C)(C)C2 (stereo not drawn) | 57.8% (active)
COc1ccc(OC)c(C2C3=C(N=c4s/c(=C\c5cccc(O)c5)c(=O)n42)c2ccccc2CC3)c1 (stereo not drawn) | 79.2% (active)
COc1ccccc1NC(=O)CCCc1c[nH]c2ccccc12 | -3.5%
CCOc1ccccc1OCCCNCc1ccccc1 | -6.93%
CC(NC(=S)Nc1ccccc1)C(c1cccs1)N1CCOCC1 (stereo not drawn) | -20.7%
CC(=O)c1c(C)[nH]c(C(=O)OCC(=O)Nc2c(C)n(C)n(-c3ccccc3)c2=O)c1C | 11.3%
CC1O[C@H](OC2C(COC3OC(CO)C(O)[C@H](O)C3O)OC(OC3CC[C@]4(C)C(CC[C@@]5(C)[C@@H]4C=C[C@]46OC[C@@]7(CCC(C)(C)C[C@H]74)C(O)C[C@@]56C)C3(C)C)C(O)C2O)C(O)C(O)C1O (stereo partly drawn) | -4.59%
COc1ccc(CNC(=O)CN(C(=O)c2csnn2)c2cnc3ccccc3c2)cc1 | 12.6%
CCc1ccc(C(CNc2nc(C(F)(F)F)nc3ccccc23)N(C)C)cc1 (stereo not drawn) | 20.9%
COCn1c(C(O)c2ccccc2)cc2ccccc21 (stereo not drawn) | -4.01%
CC(CNC(=O)c1ccc(N)cc1)NC(=O)c1ccc(N)cc1 (stereo not drawn) | -17.5%
CC(Nc1nc(N2CCN(CCO)CC2)nc2ccccc12)c1ccccc1 (stereo not drawn) | -4.68%
CCCCN1C(=O)/C(=C2/C=CC=CN2C)SC1=S | -6.03%
COc1cc(OC)c(OC)cc1/C=N/Nc1ncnc2c1[nH]c1ccc(C)cc12 | 78.4% (active)
COc1cc2c(cc1OC)CN(C(C)C(=O)Nc1cccc(S(=O)(=O)N3CCOCC3)c1)CC2 (stereo not drawn) | 21.6%
Cc1ccc2c(Cl)c(C(=O)Nc3nn[nH]n3)sc2c1 | 16.7%
CC(NC(=O)Nc1ccccc1)C(c1cccs1)N1CCN(c2ccccc2)CC1 (stereo not drawn) | 58.6% (active)
COc1ccc(CNC(=O)COC(=O)c2c(C)nn(-c3ccccc3)c2C)cc1OC | -1.13%
CC(C)(C)n1nc(Cc2cccc3ccccc23)c(C#N)c1N | -12%
CCCc1ccc(C(=O)COC(=O)CN2C(=O)NC3(CCCCC3C)C2=O)cc1 (stereo not drawn) | 11.7%
Cn1c(=O)n(Cc2ccco2)c(=N)c2c3c(sc21)CCCC3 | 15.6%

Compound | inhibition
O=c1oc2ccccc2c(NC2CCCCC2)c1NS(=O)(=O)c1ccc(Cl)cc1 | 14.1%
CCN1C(=O)/C(=C\N2CCOCC2)SC1=S | 7.76%
CC(Oc1ccccc1)C(=O)NN1Cc2ccccc2C1=N (stereo not drawn) | 16.1%
CC1C(=O)C(C)C(c2ccc(O)cc2)NC1c1ccc(O)cc1 (stereo not drawn) | -1.09%
COc1ccc(C(=O)NN(C)c2nc(-c3ccccc3)cc(C)c2S(C)(=O)=O)cc1 | 2.68%
Cc1cc(C)nc(S/C=C/C(=O)c2ccccc2)n1 | 65.8% (active)
O=C(Nc1nnc(-c2ccc(Cl)cc2)o1)c1ccccc1Br | -13.3%
CC(C)CC(NC(=O)C1CCCN1C(=O)[C@@H](C)NC(=O)OCc1ccccc1)C(=O)NCC(N)=O (stereo partly drawn) | -21.6%
CCOC(=O)[C@H]1[C@H]2COc3ccc(OC)cc3[C@@H]2N2C(=O)c3ccc(F)cc3NC(=O)[C@@]12C | 17.8%
Cc1ccc2c(N)c(C(=O)c3ccccc3)sc2n1 | 20.5%
Cc1cc(C(=O)CSc2nc(N)cc(=O)[nH]2)c(C)n1Cc1ccco1 | 22.2%
Cc1ccc(-c2ccc(=O)n(Cc3ccc(F)cc3Cl)n2)cc1 | -15.3%
CC(C)CCN1C(=O)c2ccc(C(=O)Nc3cccc(S(N)(=O)=O)c3)cc2C1=O | 7.02%
CC[C@@]1(C(=O)OC)N[C@H](CN(C)C(C)=O)[C@@H]2C(=O)N(C)C(=O)[C@@H]21 | -30.9%
CC(Oc1ccc2c(-c3ccccc3)cc(=O)oc2c1)C(=O)NC(Cc1c[nH]c2ccccc12)C(=O)O (stereo not drawn) | 15.6%
Oc1ccc(-c2cccc(-c3ccc(O)cc3)c2)cc1 | -24.2%
Nc1cccc(-c2cc(-c3ccccc3)nc(-c3cccc(N)c3)n2)c1 | 65% (active)
C=C(C)c1cccc(C(C)(C)NC(=O)NCCN(CC)CC)c1 | 14.6%
COC(=O)Cc1[nH]n(-c2nc3ccccc3s2)c(=O)c1C(C)=Nc1ccc(OC)cc1 | 77.3% (active)
COc1ccccc1C1C2=C(COC2=O)Nc2cc3c(cc21)OCO3 (stereo not drawn) | 64.9% (active)
Cc1ccc(S(=O)(=O)N2CCCCC2)cc1NC(=O)CCNC(=O)c1ccccc1 | -6.37%
Cc1ccc(-c2cn3cc(C)ccc3n2)cc1 | 89.4% (active)
COc1ccc(NC(=O)c2ccco2)cc1NC(=O)c1ccc(C#N)cc1F | 5.85%
Cc1cccc(NS(=O)(=O)c2cccc(C(=O)NNC(=O)c3ccccc3O)c2)c1 | 46%
N#Cc1nc(-c2cccc3ccccc23)oc1N | 23%
COc1ccc(-c2cc(C(=O)N(C)Cc3ccc(OC)c(OC)c3OC)c3ccccc3n2)cc1OC | 63.2% (active)

— PubChem BioAssay AID485346 (Sanford-Burnham Center for Chemical Genomics, 2010)
